Screening results deposited in PubChem by National Center for Advancing Translational Sciences (NCATS).
The list is not random: actives were taken first. Their share in the collection is about 2.4%.
D2 ag-1 = D2 dopamine receptor (human) agonism. HEK293 T-REx D2 cells, calcium flux agonist mode. activation, % at 2 µM. P14416. hit rate 0.53% among 340,000;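 active = activation over 3 SD above normal in the single-dose calcium agonist read, cut at about 30% in these data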; note: 0% is about no effect
Target sequence (P14416 whole entry, looked up): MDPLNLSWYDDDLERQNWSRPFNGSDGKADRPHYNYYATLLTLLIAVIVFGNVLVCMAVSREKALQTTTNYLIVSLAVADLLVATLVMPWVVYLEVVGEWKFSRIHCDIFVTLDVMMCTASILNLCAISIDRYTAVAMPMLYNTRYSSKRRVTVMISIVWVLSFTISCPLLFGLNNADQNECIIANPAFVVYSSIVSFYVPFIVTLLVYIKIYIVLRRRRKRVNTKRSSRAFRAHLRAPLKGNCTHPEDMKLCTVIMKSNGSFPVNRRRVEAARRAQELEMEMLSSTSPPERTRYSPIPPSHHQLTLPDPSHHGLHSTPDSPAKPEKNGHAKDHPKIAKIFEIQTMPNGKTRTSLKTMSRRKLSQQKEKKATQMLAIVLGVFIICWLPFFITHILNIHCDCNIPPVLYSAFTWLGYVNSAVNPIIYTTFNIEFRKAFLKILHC
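In this primary screen, compounds producing a positive calcium signal within 180 s of addition to tetracycline-induced, force-coupled HEK293 Trex D2 cells are flagged; cells are dye-loaded with a no-wash calcium kit beforehand.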
D2 PAM-1 = positive allosteric modulators of human D2 dopamine receptor; DiscoveRx D2 beta-arrestin cells, luminescence, 90 min; 100% = 57 uM dopamine signal; potentiation, % (test concentration not listed); hit rate 0.23% among 360,000; in the data active = potentiation above about 50%; inconclusive = mostly about 30% to 49%
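PathHunter D2 cells, attached overnight at 37 deg C, received compound in DMSO plus dopamine at EC20 (50 nM final) for 90 min at 37 deg C. Beta-arrestin recruitment was read as luminescence after 1 h with detection reagent at ambient temperature.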
D2 ag-2 = human D2 receptor agonism in beta-arrestin assay; P14416; DiscoveRx PathHunter D2 beta-arrestin, luminescence, 90 min; 100% = 57 uM dopamine signal; activation, % (concentration not given with the values); hit rate 0.084% among 360,000; AID 624465; in the data active = activation above about 40%; inconclusive = between about 15% and that limit
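DiscoveRx PathHunter D2 beta-arrestin cells (2,100/well) attached overnight, then compound-stimulated 90 min at 37 C in HBSS/10 mM HEPES/0.1% Tween-20 buffer; beta-galactosidase complementation read by luminescence after 1 h at ambient temperature. Dopamine 57 uM final (EC100) as control.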
D2 antagonist = D2 dopamine receptor (human) antagonism. HEK293 TREx D2 cells, calcium flux, dopamine EC80. inhibition, % at 10 µM. hit rate 2% among 340,000; in the data active = inhibition above about 30%; inactive = below that, where a call was filed; note: 0% is about no effect
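Antagonism is scored as inhibition of an EC80 dopamine-evoked calcium signal in a force-coupled, tetracycline-inducible HEK293 T-REx D2 line, with compound present 180 s before agonist.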
D2 PAM-2 = positively modulates the human D2 dopamine receptor allosterically. HEK293 T-REx D2, calcium flux, EC20 dopamine potentiation. potentiation, % at 10 µM. hit rate 0.34% among 340,000. AID 485347;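 active = potentiation over 3 SD above the plate norm, cut at about 30% in these data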; note: 0% is about no effect
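Primary screen. Calcium kinetics in induced HEK293 T-REx D2 cells: compound pre-addition 180 s, EC20 dopamine, 180 s more.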
D3 arrestin ag = D3 receptor agonism confirmed, beta-arrestin readout; shares compounds with D2 ag-1; DiscoveRx D3 beta-arrestin cells, luminescence, 90 min; Potency, µM (highest dose often 76.9 µM), inactives show at the highest dose activation, usual class: activators; hit rate 4% among 2,300;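 note: potency is the fitted concentration of half-maximal effect; 100% = dopamine control response; nearly all actives have a fitted effect of over 70% in size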
D2 ag-3 = activates human D2 dopamine receptor in D3 counterscreen. shares compounds with D2 ag-1. DiscoveRx PathHunter D2 beta-arrestin, luminescence, 90 min; response scale: percent relative to full dopamine signal. Potency, µM (series often up to 76.9 µM), for inactives: at the highest dose activation, usual class: activators. hit rate 5.9% among 2,300; note: potency is the fitted concentration of half-maximal effect; % of control where 0% means no effect; nearly all actives have a fitted effect of over 70% in size
Active calls of the source: *; ? = inconclusive; . = not tested or not shown. Unless noted, calls come from the whole dose curve; as a rule, active = well fitted activation curve with a large enough effect; inconclusive = small, poorly fitted or top-dose-only effect; inactive = flat fitted curve, though single readings scatter.

SMILES	D2 ag-1	D2 PAM-1	D2 ag-2	D2 antagonist	D2 PAM-2	D3 arrestin ag	D2 ag-3
C=CCNCc1cccn1-c1ccccc1	2.9	-9.4	1.6	-8.0	-4.8	-8.7%	0.4%
O=C(c1ccco1)N1CCN(CCOCCOc2cccc3ccccc23)CC1	66.2*	19.7	?	77.4*	-17.5	7.94µM*	25.1µM*
COc1ccc(N2C(=O)C(CC(=O)Nc3ccc(F)cc3)N(Cc3ccc4c(c3)OCO4)C2=O)cc1 (configuration not stated)	0.3	.	.	.	-22.5	.	.
CN(CC(=O)NCc1ccccc1)CC(=O)Nc1ccc(Cl)c(C(F)(F)F)c1	2.4	-1.1	7.2	22.0	2.6	3.7%	3.2%
Cc1ccc(NC(=O)c2nc[nH]c2C(=O)NCCCCCNC(=O)OC(C)(C)C)cc1	-0.2	5.8	4.6	-2.5	-13.9	11.8%	-0.8%
COc1ccc(NC(=O)C(C)N2CCN(C)CC2)cc1 (configuration not stated)	79.1*	3.5	-1.6	-20.8	-29.4	-2.5%	-2.0%
CCc1ccc(-n2c(=O)c3cccnc3n2CC(=O)N(CC)c2cccc(C)c2)cc1	1.1	.	.	.	0.5	.	.
COc1ccc(-n2c(CN3CCN(c4ccccc4)CC3)nc3ccc([N+](=O)[O-])cc3c2=O)c(OC)c1	18.0	-13.0	6.7	13.5	3.1	.	.
Brc1cccc(CN2CCN(c3ncccn3)CC2)c1	73.1*	?	73.3*	84.7*	-16.8	25.7%	11.2µM*
CC(COc1ccccc1)N(CCCl)Cc1ccccc1 (configuration not stated)	90.3*	-15.8	4.1	60.9*	-27.9	-7.8%	17.8%
O=c1c(-c2cc(-c3ccc(F)cc3)nc3c2COc2ccc(Cl)cc2-3)coc2ccc(F)cc12	0.3	.	.	.	4.8	.	.
CCC(=O)Oc1ccc2c(=O)c(-c3ccc4ccccc4n3)c(CC)oc2c1C	-0.7	1.6	0.2	-8.0	-1.7	.	.
O=C(O)CCc1ccc(-c2cccs2)n1CCc1ccccc1	.	-14.9	2.7	.	-10.6	4.9%	5.6%
Cc1nnc(N/N=C/c2cccc(C(F)(F)F)c2)n1N	19.1	-3.1	0.2	-17.0	-7.9	.	.
c1ccc(N2CCN(C3CCSC3)CC2)cc1 (configuration not stated)	40.6*	-17.8	4.2	18.2	-35.4	-8.6%	9.5%
COc1cccc(-n2cc(CN(C)Cc3nc(Cc4cccc(F)c4)no3)cn2)c1	15.5	-2.7	6.5	-2.6	-3.1	4.0%	1.1%
Cc1cccc(C(=O)NNC(=O)c2ccc(NS(=O)(=O)c3cccs3)cc2)c1C	0.2	-2.2	2.2	17.9	16.3	0.3%	-5.0%
Cc1cc(C(=O)Nc2ccc(N3CCOCC3)cc2)c2ccccc2n1	0.7	4.1	-0.3	-1.1	11.8	.	.
O=C1C=C(/C=C/c2ccccc2)C[C@@H](c2ccc(F)cc2)C1	1.0	-4.5	-5.1	-24.4	-6.7	-9.2%	6.5%
CCOCCc1nn2c(=O)cc(COC(=O)C3CCCCC3)nc2s1	0.5	.	.	.	-11.1	.	.
Cc1cccc(/C=N/NC(=O)NC2CCCCC2)c1	3.3	-7.3	-6.4	26.0	-10.4	-2.5%	-2.8%
Cc1cc(C)c2c(CC(=O)Nc3ccc(S(=O)(=O)N4CCCC(C)C4)cc3)coc2c1 (configuration not stated)	1.9	.	.	.	2.6	.	.
OC[C@@H]1CN(Cc2ccc(F)cc2)C[C@H](n2cnc3c(NCc4ccc(F)cc4)ncnc32)O1	.	-19.6	-2.6	.	.	.	.
COc1ccc(CNC(=O)CSc2nnc(C)c3c(C)n(-c4ccccc4)nc23)c(OC)c1	.	.	.	.	9.7	.	.
Oc1ccccc1N=Cc1c(O)ccc2ccccc12	24.1	-7.1	8.1	-2.4	14.7	.	.
SMILES	D2 ag-1	D2 PAM-1	D2 ag-2	D2 antagonist	D2 PAM-2	D3 arrestin ag	D2 ag-3
C[C@]12CCC(O)CC1CCC1C2CC[C@]2(C)C(c3cc(C(F)(F)F)n[nH]3)CCC12 (some centres not stated)	16.4	5.4	-3.2	44.1*	10.7	?	?
Cc1cc(C)cc(NC(=O)c2cc(S(=O)(=O)N3CCOCC3)cn2C)c1	-0.9	.	.	.	-13.7	.	.
CCCCC(O)CN1CCC(c2ccccc2)CC1 (configuration not stated)	52.0*	-47.2	-0.6	48.3*	-25.3	-10.4%	2.0%
Cc1ccc(CN(C(=O)c2cccs2)C2CCS(=O)(=O)C2)cc1 (configuration not stated)	0.0	-2.1	-0.6	1.3	3.9	.	.
CC(=O)c1c(C)[nH]c(C(=O)OCC(=O)Nc2nnc(-c3ccccc3)o2)c1C	0.5	1.9	5.1	34.9*	-1.8	2.2%	-1.7%
Cc1ccc(C)c(OCC(O)CN2CCN(CCN3C(=O)c4cccc5cccc(c45)C3=O)CC2)c1 (configuration not stated)	-1.6	-34.9	-2.3	-23.6	-24.4	.	.
CCN1CCc2c(sc(-n3cccc3)c2C(CCC(C)C)NC(=O)NCCC(=O)OC)C1 (configuration not stated)	4.4	.	.	.	-0.1	.	.
O=C(c1cc(-c2ccc(F)cc2)on1)N1CCCC1	0.0	-3.0	0.4	24.5	-10.8	-10.7%	-2.9%
COc1ccc([N+](=O)[O-])cc1NC(=O)C(C)OC(=O)CN1C(=O)C2CC=CCC2C1=O (configuration not stated)	0.1	-1.9	-0.7	-10.6	-11.1	.	.
CCOc1ccc(NC(=O)CCN2CCN(c3ccccc3OC)CC2)cc1	26.9	-30.6	0.6	61.5*	-28.0	-7.2%	4.0%
CCN1CC2=C(OC(N)=C(C#N)C2c2cccs2)/C(=C\c2cccs2)C1 (configuration not stated)	41.1*	-21.5	0.4	27.4	-23.3	-10.9%	-1.9%
CC(C)(C)SCCNC(=O)c1ccc(CN2CCc3ccccc3C2)cc1	33.7*	-13.3	0.9	9.9	-18.6	-20.5%	3.1%
CC(C)NC[C@@H](O)c1ccc(O)c(O)c1	15.9	23.4	3.0	-19.4	-2.4	?	24.5%
CCOc1ccccc1N1CCN(CC(O)COc2ccc3c(C)cc(=O)oc3c2)CC1 (configuration not stated)	54.8*	-5.6	13.3	64.8*	-13.9	-4.1%	14.2%
C[C@@H]1ON(C)[C@H]2C[C@H]3c4cc(-c5cccc(F)c5)ccc4CCN3C(=O)[C@@H]12	.	3.8	1.9	.	.	.	.
COC(=O)c1[nH]c2cccc(C)c2c1NC(=O)CN1CCN(C(=O)c2ccco2)CC1	0.7	3.7	10.2	-2.4	11.8	.	.
CCNc1c(NC(=O)c2ccccc2OCC)c(=O)oc2ccccc12	-0.2	.	.	.	-5.2	.	.
COc1cccc(CC(=O)OCc2csc(CC(=O)Nc3ccccc3C)n2)c1	0.6	12.3	-1.0	15.8	-2.1	-0.6%	-3.0%
O=C(CCNS(=O)(=O)c1ccc(Br)cc1)NCc1cccs1	-1.6	-0.3	-1.8	-2.4	10.6	.	.
COc1cccc(NC(=O)NNC(=O)CCc2ccc(O)c(O)c2)c1	52.5*	-24.4	?	24.1	-17.3	7.94µM*	13.5%
COc1ccc(C(CCN2CCN(c3ccccc3)CC2)c2c(OC)cc(OC)c3c(-c4ccccc4)cc(=O)oc23)cc1 (configuration not stated)	69.0*	-11.0	8.5	79.4*	-9.2	?	?
CCOC(=O)c1c(C)c(C(=O)NCCCN2CCCC2=O)c(C)n1CC	62.0*	-15.1	0.6	-7.4	-18.9	-4.6%	-3.8%
